# The supplement of paper PMC8728848
# About 410 targets per protein were measured; listed, in parts, are those with the strongest signals and a random draw of the rest.
# Columns and labels:
# Experiment in all cases: glycan array binding signal (z-score within array); higher = stronger binding
# Conditions in all cases: glycan notation: IUPAC condensed, linker removed
# [1] = biological target: Fuc(a1-2)Gal(b1-3)GalNAc
# How it was run: (§1)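 Columns mapping to the same glycan were averaged after glycan names were converted to IUPAC-condensed notation. The data come from 3228 arrays in the Consortium for Functional Glycomics database, limited to those with an available protein sequence. Binding is reported as a within-array Z-score averaged across arrays of one protein sequence and across linkers.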
# [2] = biological target: Fuc(a1-2)Gal(b1-3)GalNAc(b1-4)[Neu5Ac(a2-3)]Gal(b1-4)Glc
# How it was run: as §1
# [3] = biological target: Fuc(a1-2)Gal(b1-4)[Fuc(a1-3)]GlcNAc
# How it was run: as §1
# [4] = biological target: Fuc(a1-2)Gal(b1-4)[Fuc(a1-3)]GlcNAc(b1-3)Gal(b1-4)[Fuc(a1-3)]GlcNAc
# How it was run: as §1
# [5] = biological target: Fuc(a1-2)Gal(b1-4)[Fuc(a1-3)]GlcNAc(b1-3)Gal(b1-4)[Fuc(a1-3)]GlcNAc(b1-3)Gal(b1-4)[Fuc(a1-3)]GlcNAc
# How it was run: as §1
# [6] = biological target: Fuc(b1-3)GlcNAc
# How it was run: as §1
# [7] = biological target: Gal(a1-3)Gal
# How it was run: as §1
# [8] = biological target: Gal(b1-4)Glc6S
# How it was run: as §1
# [9] = biological target: Gal3S(b1-4)GlcNAc6S
# How it was run: as §1
# [10] = biological target: Gal3S6S(b1-4)GlcNAc
# How it was run: as §1
# [11] = biological target: Gal3S6S(b1-4)GlcNAc6S
# How it was run: as §1
# [12] = biological target: Gal6S(b1-4)Glc6S
# How it was run: as §1
# [13] = biological target: GalNAc(a1-3)GalNAc
# How it was run: as §1
# [14] = biological target: GalNAc(b1-4)GlcNAc
# How it was run: as §1
# [15] = biological target: Neu5Ac(a2-3)Gal(b1-3)GlcNAc
# How it was run: as §1
# [16] = biological target: Neu5Ac(a2-3)GalNAc
# How it was run: as §1
# [17] = biological target: Neu5Gc(a2-3)Gal(b1-4)[Fuc(a1-3)]GlcNAc
# How it was run: as §1
# [18] = biological target: Fuc(a1-2)Gal(b1-3)GalNAc(b1-3)Gal(a1-4)Gal(b1-4)Glc
# How it was run: as §1
# [19] = biological target: Fuc(a1-2)Gal(b1-4)GlcNAc(b1-3)Gal(b1-4)GlcNAc
# How it was run: as §1
# [20] = biological target: Gal(a1-4)Gal(b1-4)Gal
# How it was run: as §1
# [21] = biological target: Gal(a1-4)Gal(b1-4)GalNAc
# How it was run: as §1
# [22] = biological target: Gal(b1-3)GalNAc(b1-3)Gal(b1-4)Glc
# How it was run: as §1
# [23] = biological target: Gal(b1-4)GlcNAc(b1-3)GalNAc
# How it was run: as §1
# [24] = biological target: Gal6S(b1-4)Glc
# How it was run: as §1
# [25] = biological target: Man(a1-2)Man(a1-2)Man(a1-3)[Man(a1-2)Man(a1-6)[Man(a1-3)]Man(a1-6)]Man(b1-4)GlcNAc(b1-4)GlcNAc
# How it was run: as §1
# [26] = biological target: Man(a1-3)[Man(a1-6)]Man
# How it was run: as §1
# [27] = biological target: Neu5Ac(a2-3)Gal(b1-3)GalNAc6S
# How it was run: as §1
# [28] = biological target: Neu5Ac(a2-3)Gal(b1-4)GlcNAc(b1-3)Gal(b1-4)[Fuc(a1-3)]GlcNAc
# How it was run: as §1
# [29] = biological target: Neu5Gc(a2-6)Gal(b1-4)GlcNAc
# How it was run: as §1
# [30] = biological target: Fuc(a1-4)GlcNAc
# How it was run: as §1
# [31] = biological target: Gal(a1-3)[Gal(a1-4)]Gal(b1-4)GlcNAc
# How it was run: as §1
# [32] = biological target: Gal(b1-3)GalNAc(b1-3)Gal(a1-4)Gal(b1-4)Glc
# How it was run: as §1
# [33] = biological target: Gal(b1-4)GalNAc(b1-3)[Fuc(a1-2)]Gal(b1-4)GlcNAc
# How it was run: as §1
# [34] = biological target: Gal(b1-4)GlcNAc(b1-6)GalNAc
# How it was run: as §1
# [35] = biological target: GalNAc(b1-3)GalNAc
# How it was run: as §1
# [36] = biological target: GlcNAc(b1-2)Gal(b1-3)GalNAc
# How it was run: as §1
# [37] = biological target: GlcNAc(b1-3)Gal(b1-3)GalNAc
# How it was run: as §1
# [38] = biological target: GlcNAc(b1-3)GalNAc
# How it was run: as §1
# [39] = biological target: GlcNAc(b1-6)Gal(b1-4)GlcNAc
# How it was run: as §1
# [40] = biological target: Man(a1-2)Man(a1-3)[Man(a1-6)]Man(a1-6)[Man(a1-2)Man(a1-3)]Man(b1-4)GlcNAc(b1-4)GlcNAc
# How it was run: as §1
# [41] = biological target: Man(b1-4)GlcNAc
# How it was run: as §1
# [42] = biological target: Neu5Ac(a2-8)Neu5Ac(a2-8)Neu5Ac
# How it was run: as §1
binder,measurement,setting,value
MIG/CXCL9 (Homo sapiens) (protein) TPVVRKGRCSCISTNQGTIHLQSLKDLKQFAPSPSCEKIEIIIATLKNGVQTCLNPDSADVKELIKKTEKQVSQKKKQKNGKKHQKKKVLKVRKSQRSRQKKTT,glycan array binding signal (z-score),[1],-0.29
same,glycan array binding signal (z-score),[2],-0.193
same,glycan array binding signal (z-score),[3],-0.26
same,glycan array binding signal (z-score),[4],-0.383
same,glycan array binding signal (z-score),[5],-0.37
same,glycan array binding signal (z-score),[6],-0.209
same,glycan array binding signal (z-score),[7],-0.114
same,glycan array binding signal (z-score),[8],0.015
same,glycan array binding signal (z-score),[9],2.28
same,glycan array binding signal (z-score),[10],2.35
same,glycan array binding signal (z-score),[11],5.28
same,glycan array binding signal (z-score),[12],2.35
same,glycan array binding signal (z-score),[13],0.274
same,glycan array binding signal (z-score),[14],-0.358
same,glycan array binding signal (z-score),[15],-0.037
same,glycan array binding signal (z-score),[16],-0.254
same,glycan array binding signal (z-score),[17],-0.288
"RNase 1 (Bos taurus), P61823 (protein) MALKSLVLLSLLVLVLLLVRVQPSLGKETAAAKFERQHMDSSTSAASSSNYCNQMMKSRNLTKDRCKPVNTFVHESLADVQAVCSQKNVACKNGQTNCYQSYSTMSITDCRETGSSKYPNCAYKTTQANKHIIVACEGNPYVPVHFDASV",glycan array binding signal (z-score),[1],-0.157
same,glycan array binding signal (z-score),[18],1.93
same,glycan array binding signal (z-score),[19],-0.225
same,glycan array binding signal (z-score),[20],7.93
same,glycan array binding signal (z-score),[21],8.87
same,glycan array binding signal (z-score),[22],0.641
same,glycan array binding signal (z-score),[8],-0.14
same,glycan array binding signal (z-score),[23],-0.22
same,glycan array binding signal (z-score),[24],-0.073
same,glycan array binding signal (z-score),[25],-0.153
same,glycan array binding signal (z-score),[26],-0.147
same,glycan array binding signal (z-score),[27],-0.195
same,glycan array binding signal (z-score),[28],-0.22
same,glycan array binding signal (z-score),[16],-0.24
same,glycan array binding signal (z-score),[29],-0.201
MPA (Maclura pomifera) (protein) GVTFDDGAYTGIREINFEYNSETAIGGLRVTYDLNGMPFVAEDHKSFITGFKPVKISLEFPSEYIVEVSGYVGKVEGYTVIRSLTFKTNKQTYGPYGVTNGTPFSLPIENGLIVGFKGSIGYWLDYFSIYLSLNGPNGKSQSIIVGPWGDRVTN,glycan array binding signal (z-score),[1],2.25
same,glycan array binding signal (z-score),[30],-0.223
same,glycan array binding signal (z-score),[31],-0.16
same,glycan array binding signal (z-score),[32],-0.24
same,glycan array binding signal (z-score),[33],-0.249
same,glycan array binding signal (z-score),[23],5.97
same,glycan array binding signal (z-score),[34],-0.161
same,glycan array binding signal (z-score),[10],-0.233
same,glycan array binding signal (z-score),[35],6.31
same,glycan array binding signal (z-score),[36],5.63
same,glycan array binding signal (z-score),[37],3.46
same,glycan array binding signal (z-score),[38],6.85
same,glycan array binding signal (z-score),[39],-0.229
same,glycan array binding signal (z-score),[40],-0.244
same,glycan array binding signal (z-score),[41],-0.24
same,glycan array binding signal (z-score),[42],-0.244
